Records with an inconclusive call do not appear. Some compounds were tested as several samples or in several runs, with calls that do not always agree. Active and inactive are the calls of the source. How the source made its calls: active means hit-call score of the fitted dose curve at least 0.9, where 1 is the maximum; inconclusive means response in the unintended direction; inactive means score below 0.9.
Assay: ATG_XTT_Cytotoxicity: Cytotoxicity Assessment in the Attagene TRANS-FACTORIAL HepG2 Assay (AID 2283584);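 on AC50: cells exposed to compound for 24 h before reading; active means loss of viability signal versus DMSO baseline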
Summary of the method: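 Cells: human HepG2, transiently transfected with MRTU reporter constructs. Exposure 24 h. Readout: XTT, cell number. Baseline/neg ctrl DMSO; loss-of-signal scored.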
In the case of `C=Cc1ccc(C)cc1`, the outcome is reported as “inactive”.
For `O=C1c2ccccc2C(=O)c2c(O)ccc(O)c21`, the outcome was “inactive”.
For `C=C(C)C1CC=C(C)C(=O)C1` (configuration not stated), the outcome was “inactive”.
With `CCCCCc1ccco1` the outcome was “inactive”.
In the case of `CN(c1nccc(=O)[nH]1)C1CCN(c2nc3ccccc3n2Cc2ccc(F)cc2)CC1`, the outcome is reported as “inactive”.
With `CN(C)CCOc1ccc(/C(=C(/CCCl)c2ccccc2)c2ccccc2)cc1` the AC50 was 24.6 µM (active).
In the case of `C=CC(=C)CCCC(C)(C)OC(C)=O`, the outcome is reported as “inactive”.
In the case of `Nc1ccc2c(O)cc(S(=O)(=O)O)cc2c1`, the outcome is reported as “inactive”.
With `N[C@@H](Cc1cc(I)c(Oc2cc(I)c(O)c(I)c2)c(I)c1)C(=O)O` the outcome was “inactive”.
With `Nc1ccc(N)c2c1C(=O)c1ccccc1C2=O` the outcome was “inactive”.
With `CC/C=C\CC/C=C/CO` the outcome was “inactive”.
With `CC1(C)COCN1` the outcome was “inactive”.
In the case of `COc1cc(C(C)C)ccc1C`, the outcome is reported as “inactive”.
In the case of `CCN(CCN)c1cccc(C)c1`, the outcome is reported as “inactive”.
In the case of `Nc1ccc(Cl)c([N+](=O)[O-])c1`, the outcome is reported as “inactive”.
For `CC(=O)O[C@@H]1C[C@@H]2CC[C@@]1(C)C2(C)C`, the outcome was “inactive”.
With `Clc1ccc(C(c2ccccc2Cl)C(Cl)Cl)cc1` (configuration not stated) the AC50 was 148 µM (active) and the outcome was “inactive”.
With `Cc1ncc([N+](=O)[O-])n1CCO` the outcome was “inactive”.
For `CC1(C)C2=CCCC(C)(C)[C@]23CC[C@H]1C3`, the outcome was “inactive”.
In the case of `CCC(=O)OCCOc1ccccc1`, the outcome is reported as “inactive”.
In the case of `OCCCCC(O)CO` (configuration not stated), the outcome is reported as “inactive”.
In the case of `COC(=O)C=C(C)CCC=C(C)C`, the outcome is reported as “inactive”.
For `CCCCCCCC(=O)OCC(O)CO` (configuration not stated), the outcome was “inactive”.
In the case of `IC(I)I`, the outcome is reported as “inactive”.
In the case of `COc1ccc(COC(C)=O)cc1`, the outcome is reported as “inactive”.
In the case of `C=C1CC[C@H](O)C/C1=C/C=C1\CCC[C@]2(C)[C@@H]([C@H](C)/C=C/[C@H](C)C(C)C)CC[C@@H]12`, the outcome is reported as “inactive”.
With `CCCCC(CC)COC(C)=O` (configuration not stated) the outcome was “inactive”.
In the case of `Oc1ccc2cc(SSc3ccc4cc(O)ccc4c3)ccc2c1`, the outcome is reported as “inactive”.
For `CCOC(=O)C(C#N)=C(c1ccccc1)c1ccccc1`, the outcome was “inactive”.
For `CC(C)(C)CC(C)(C)c1ccc(OCCOCC[N+](C)(C)Cc2ccccc2)cc1`, the AC50 was 44.9 µM (active).
In the case of `C=CCCCCCCCCCC`, the outcome is reported as “inactive”.
With `CC(C)=CCCC(C)CCOC=O` (configuration not stated) the outcome was “inactive”.
With `COc1ccc(OC)c(N=Nc2c(O)ccc3ccccc23)c1` the outcome was “inactive”.
With `CSc1c(Cl)c(Cl)c(Cl)c(Cl)c1Cl` the outcome was “inactive”.
For `CCC(C)c1cc([N+](=O)[O-])cc([N+](=O)[O-])c1OC(=O)OC(C)C` (configuration not stated), the outcome was “inactive”.
With `C=Cc1ccc(C(C)(C)C)cc1` the outcome was “inactive”.
